# CYP2C19 inh = inhibitors of human CYP2C19. CYP2C19 Supersomes, luciferin-H EGE luminescence, 30 min. inhibition, % at 5 µM. P33261. hit rate 21% among 96,000;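 active = CYP2C19 inhibition above a set limit at 5 µM in the primary screen, cut at about 50% in these data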;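 also: plate controls were negative control wells for no effect and 2.5 mM tranylcypromine positive control for full effect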
# Target sequence (P33261 whole entry, looked up): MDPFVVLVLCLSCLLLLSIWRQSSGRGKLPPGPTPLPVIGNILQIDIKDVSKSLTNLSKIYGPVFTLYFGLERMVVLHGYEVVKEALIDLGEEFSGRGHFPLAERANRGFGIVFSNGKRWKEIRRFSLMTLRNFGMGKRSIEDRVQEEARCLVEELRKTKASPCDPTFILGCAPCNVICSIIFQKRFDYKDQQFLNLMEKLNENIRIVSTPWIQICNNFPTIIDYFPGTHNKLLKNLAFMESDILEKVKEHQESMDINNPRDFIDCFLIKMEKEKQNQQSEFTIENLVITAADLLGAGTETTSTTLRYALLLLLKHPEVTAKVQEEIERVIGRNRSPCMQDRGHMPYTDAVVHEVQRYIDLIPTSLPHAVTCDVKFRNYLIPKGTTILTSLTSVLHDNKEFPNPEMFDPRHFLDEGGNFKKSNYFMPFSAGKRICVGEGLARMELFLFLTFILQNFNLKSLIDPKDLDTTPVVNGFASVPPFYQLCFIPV
# CYP2C9 inhib = blocks human cytochrome P450 2C9 | P11712 | CYP2C9 Supersomes, luciferin-H conversion, luminescence | inhibition, % at 5 µM | hit rate 20% among 96,000 | AID 777;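 active = blocking of liver enzyme CYP2C9 beyond about 50% at 5 µM, limit read from the data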
# CYP2C9 act = increases human cytochrome P450 2C9 activity | AID 1024 | activation factor at 5 µM | recombinant CYP2C9, luciferin-H conversion, luminescence; hits give high values; factor 1 = untreated enzyme, 0 = blocked | hit rate 1.4% among 96,000 | P11712;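 active = activation factor of 2 or more for CYP2C9 at a 5 µM dose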;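 also: 0 = sulfaphenazole-blocked wells and 1 = vehicle-only wells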
# PostGolgi ctrl = growth of the yeast control strain, post-Golgi counter-screen; inhibition, % at 10 µM; efflux-deficient yeast background strain, growth absorbance A615, 16 h; hit rate 5% among 98,000
# PostGolgi yeast = growth inhibition of a yeast mutant, post-Golgi transport screen; post-Golgi transport phenotypic cell assay; inhibition, % at 10 µM; hit rate 0.9% among 98,000;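 also: yeast cells grown in 1536-well plates; yeast grown about 18 h at 30C before absorbance read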
# CYP2C19 activ = activators of human cytochrome P450 2C19. P33261. recombinant CYP2C19, luciferin-H EGE luminescence; hits give high values; 0 = fully inhibited enzyme, 1 = untreated enzyme. activation factor at 5 µM. 96,000 tested, under 10 active;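 active = activation factor of at least 2 at 5 µM in the primary screen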;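 also: 0 = wells with 2.5 mM tranylcypromine and 1 = vehicle-only wells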
# Active calls of the source: *; · = no result given. This is a sample that favours compounds with a hit; in the whole collection about 32% have one here. Rule as the data show it, unless noted: active = inhibition above about 30%; inactive = the rest.
SMILES,CYP2C19 inh,CYP2C9 inhib,CYP2C9 act,PostGolgi ctrl,PostGolgi yeast,CYP2C19 activ
COc1ccc2nc(Nc3nc(C)c(CCC(C)C)c(=O)[nH]3)nc(C)c2c1,60*,58*,0.4,31*,-1,0.4
Cc1nn(Cc2c(F)c(F)c(F)c(F)c2F)c(C)c1NC(=O)c1c([N+](=O)[O-])cnn1C,16,2,1,2,15,0.8
CCN(CCCNC(=O)c1cn(CC)c2ccc(S(=O)(=O)N(C)C)cc2c1=O)c1cccc(C)c1,42,77*,0.2,6,6,0.6
O=C(NCc1ccccc1)c1ccc2c(c1)OCCO2,85*,31,0.7,3,-2,0.2
Cn1nc(-c2ccc(C(=O)Nc3cccc(Cl)c3)cc2)c2ccccc2c1=O,51*,40,0.6,0,6,0.5
COc1ccc(S(=O)NC2CCCCC2)c(OC)c1C (configuration not stated),26,2,1,-2,8,0.7
O=C(NCC1CCCO1)c1cc(-c2ccncc2)nc2ccc(S(=O)(=O)N3CCOCC3)cc12 (configuration not stated),72*,70*,0.3,9,-8,0.3
CSc1nc2c(c(-c3ccc(O)cc3)c1C#N)CCC2,34,-49,1.5,11,15,0.7
CN1CC(c2ccccc2)C2(SC(=S)N(Cc3ccco3)C2=O)C12C(=O)Nc1ccccc12 (configuration not stated),96*,95*,0,30,13,0
Cc1ccc(-c2ccc(/C=N\NC(=O)C3C(=O)NCC3c3ccccc3)o2)cc1Cl (configuration not stated),4,50*,0.5,28,-5,1
O=C(Oc1ccc2c3c(c(=O)oc2c1)CCC3)c1ccco1,7,-59,1.6,-3,-4,0.9
CCOC(=O)Nc1sc(NS(=O)(=O)c2ccc(C)cc2)nc1C,4,58*,0.4,11,-1,1
Cc1cc(C)nc(Nc2ccc(C(=O)O)cc2)n1,0,2,1,-6,-1,1
COC(=O)c1sccc1-n1cccc1C(=O)C(=O)N1CC(C)OC(C)C1 (configuration not stated),18,-38,1.4,2,4,0.8
O=C(Cn1c(C(=O)N2CCN(C3CCCCC3)CC2)cc2sccc21)c1ccccc1,87*,73*,0.3,31*,5,0.1
Cc1ccc(N2C(=O)C3ON(c4ccccc4)C(c4ccncc4)C3C2=O)cc1 (configuration not stated),100*,97*,0,-8,5,0
CCn1c(COc2ccccc2C)nnc1SCC(=O)N1CCN(c2ccccc2)CC1,-1,-1,1,19,-8,1
CCn1c(SCC(=O)c2ccc(C)cc2)nnc1-c1ccncc1,34,-1,1,8,0,0.7
CCCCn1c(SCC(=O)Nc2nccs2)nc2ccccc2c1=O,8,18,0.8,13,2,0.9
CC(C)CC(NC(=O)c1ccc(Cl)cc1)C(=O)OCC(=O)c1ccc2c(c1)NC(=O)CO2 (configuration not stated),27,36,0.6,32*,-14,0.7
Cc1ccc(NC(=O)CSc2nc3ccccc3c(=O)n2CCCN2CCCCC2)cc1C,48,63*,0.4,-2,-3,0.5
O=C(CSc1nnc(-c2ccc(O)cc2)o1)N1CCOCC1,-5,-148,2.5*,-1,0,1
CN(C)C(=O)c1ccc(COc2ccccc2Br)o1,83*,26,0.7,-5,-6,0.2
CC(C)COn1c(=S)[nH]c2ccccc2c1=O,59*,27,0.7,38*,1,0.4
COc1ccc(OCC(O)CN2C(=O)c3ccccc3S2(=O)=O)cc1 (configuration not stated),92*,49,0.5,14,3,0.1
SMILES,CYP2C19 inh,CYP2C9 inhib,CYP2C9 act,PostGolgi ctrl,PostGolgi yeast,CYP2C19 activ
COc1ccc(NC(=O)N[C@@H](CCSC)C(=O)O)cc1Cl,14,-1,1,0,9,0.9
CCOC(=O)/C(C#N)=C\C=C1C=CN(C)C=C1,-13,5,1,5,-20,1.1
COc1ccccc1/C=N/NC(=Nc1ccc(C)cc1)c1nc2ccccc2s1,-1,1,1,21,-2,1
Cc1cc(C(F)F)n2ncc(C(=O)NCc3ccccc3C(F)(F)F)c2n1,-15,-11,1.1,28,3,1.1
O=[N+]([O-])c1ccc(Oc2c(F)c(F)nc(N3CCCC3)c2F)cc1,40,5,1,14,13,0.6
O=C(CCC1COc2ccccc2O1)Nc1ccccn1 (configuration not stated),44,1,1,-14,-10,0.6
Cn1c(SCC(=O)N2CCN(S(=O)(=O)c3ccccc3)CC2)nc2ccccc21,30,-48,1.5,10,-2,0.7
CC(C)C(c1nnnn1Cc1ccc(F)cc1)N1CCSCC1 (configuration not stated),·,·,·,3,7,·
COc1cc2c(cc1OC)C1(Nc3c-2c(-c2ccccc2)nn3-c2ccccc2)C(=O)Nc2ccccc21 (configuration not stated),3,60*,0.4,9,6,1
COc1cc(OC)cc(C(=O)OCc2cc3ccccc3[nH]c2=O)c1,15,2,1,5,12,0.9
Cc1ccc(C2C=C(c3ccccc3OC(F)F)Nc3ncnn32)cc1 (configuration not stated),36,66*,0.3,22,0,0.6
CC(C)CNS(=O)(=O)c1ccc(CCC(=O)NCc2ccco2)cc1,·,·,·,15,-2,·
COCCNS(=O)(=O)c1ccc2c(c1)C(=O)c1cc(S(=O)(=O)NCCOC)ccc1-2,6,64*,0.4,2,-6,0.9
COc1cccc(OCCn2c(C)c(/C=N/n3cnnc3)c3ccccc32)c1,56*,36,0.6,3,4,0.4
Nc1cc2c(cc1C(=O)c1ccc(Cl)cc1)OCCO2,61*,70*,0.3,12,2,0.4
Cc1ccc(C)c(S(=O)(=O)N2CCN(C(=O)Cn3c(C(F)(F)F)nc4ccccc43)CC2)c1,-3,35,0.7,7,13,1
CC(C)C(=O)Nc1ccc2c(c1)nc(CCN1CCN(C)CC1)n2C,-7,-8,1.1,8,7,1.1
O=C(O)C(CCCCN1C(=O)C2C3C=CC(C3)C2C1=O)N1C(=O)C2C3C=CC(C3)C2C1=O (configuration not stated),-12,4,1,11,2,1.1
CCCSc1nnc2nc(C)cc(C)n12,5,12,0.9,11,6,1
CCn1c(=O)c(=O)n(CC)c2cc(S(=O)(=O)Nc3cccc(OC)c3)ccc21,49,87*,0.1,13,6,0.5
COc1ccc(NC(=O)CSC2CC(=O)N(c3ccc4c(c3)OCCO4)C2=O)cc1 (configuration not stated),48,27,0.7,7,-2,0.5
O=S(=O)(NCC1CCCO1)c1cccc2nsnc12 (configuration not stated),1,-15,1.1,0,-1,1

# Compound activity as filed in PubChem BioAssay.
